# Source: PMC7862700, “An all-to-all approach to the identification of sequence-specific readers for epigenetic DNA modifications on cytosine”
# What was measured:
# Assay in all cases: DAPPL (digital affinity profiling via proximity ligation, sequencing); 10 mM Tris-HCl pH 7.5, 50 mM NaCl, 1 mM DTT, 4% glycerol, room temperature, 30 min; GST-TFs on glutathione beads, 16-mer random dsDNA library, 0.1% formaldehyde crosslink after washing; high values mean tight binding
# Conditions in all cases: protein: recombinant; tags: N-terminal GST; dsDNA, one strand shown
# ELK1 = molecular target: T1, ELK1 (Homo sapiens, UniProt P19419 1-428)
# T1 sequence: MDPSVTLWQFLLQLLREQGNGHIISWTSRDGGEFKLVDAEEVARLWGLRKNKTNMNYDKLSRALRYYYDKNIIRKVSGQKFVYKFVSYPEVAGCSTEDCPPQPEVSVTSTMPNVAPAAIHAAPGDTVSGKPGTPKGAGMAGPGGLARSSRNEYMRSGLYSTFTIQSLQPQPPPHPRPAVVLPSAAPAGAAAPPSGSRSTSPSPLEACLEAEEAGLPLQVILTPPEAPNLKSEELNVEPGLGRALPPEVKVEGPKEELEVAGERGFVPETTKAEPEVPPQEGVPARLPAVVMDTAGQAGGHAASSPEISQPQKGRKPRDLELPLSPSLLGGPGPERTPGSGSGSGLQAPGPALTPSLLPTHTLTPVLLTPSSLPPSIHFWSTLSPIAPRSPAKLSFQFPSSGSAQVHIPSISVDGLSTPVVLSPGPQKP
# How it was run: (§1)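 Sequencing on an Illumina NextSeq500 followed washing, crosslinking with 0.1% formaldehyde, proximity ligation (BsaI/T4 ligase, 1 h, 37 °C) and PCR amplification of pools that had been incubated for 30 min at room temperature with 200 nmole of a random double-stranded 16-mer DNA library in Tris/NaCl/DTT/glycerol buffer. Each pool held DNA-barcoded human transcription factors, expressed in yeast as GST fusions and captured on glutathione beads, plus a tag-only sample. Binding signal is a hexamer's read frequency for a factor divided by its frequency in the tag-only sample.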
# GABPA = molecular target: T2, GABPA (Homo sapiens, UniProt Q06546 1-454)
# T2 sequence: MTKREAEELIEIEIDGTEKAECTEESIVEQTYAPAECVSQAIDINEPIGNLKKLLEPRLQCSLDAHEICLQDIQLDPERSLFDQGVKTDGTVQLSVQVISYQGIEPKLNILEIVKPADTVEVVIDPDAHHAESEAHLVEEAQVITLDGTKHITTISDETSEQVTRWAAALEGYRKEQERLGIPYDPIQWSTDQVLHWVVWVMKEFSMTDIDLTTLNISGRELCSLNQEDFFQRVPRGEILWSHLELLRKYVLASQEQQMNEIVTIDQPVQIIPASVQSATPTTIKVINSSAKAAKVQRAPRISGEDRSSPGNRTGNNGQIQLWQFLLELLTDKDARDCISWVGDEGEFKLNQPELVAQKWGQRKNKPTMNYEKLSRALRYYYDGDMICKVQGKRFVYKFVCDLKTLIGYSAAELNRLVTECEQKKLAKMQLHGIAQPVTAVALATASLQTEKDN
# How it was run: as §1
# ERG = molecular target: T3, ERG (Homo sapiens, UniProt P11308 1-479)
# T3 sequence: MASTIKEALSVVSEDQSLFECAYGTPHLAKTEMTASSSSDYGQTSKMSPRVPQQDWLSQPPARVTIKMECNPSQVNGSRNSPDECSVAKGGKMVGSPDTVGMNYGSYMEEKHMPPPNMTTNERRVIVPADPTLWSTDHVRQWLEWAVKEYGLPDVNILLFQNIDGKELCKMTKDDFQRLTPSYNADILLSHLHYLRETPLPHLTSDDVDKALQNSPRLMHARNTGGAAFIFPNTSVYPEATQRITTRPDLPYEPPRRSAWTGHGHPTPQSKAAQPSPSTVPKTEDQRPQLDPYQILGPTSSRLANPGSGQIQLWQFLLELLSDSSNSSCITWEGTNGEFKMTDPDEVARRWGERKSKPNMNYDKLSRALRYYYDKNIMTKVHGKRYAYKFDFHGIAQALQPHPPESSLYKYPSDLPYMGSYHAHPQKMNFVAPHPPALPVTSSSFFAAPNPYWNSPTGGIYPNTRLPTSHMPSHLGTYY
# How it was run: as §1
# ELF1 = ELF1 (Homo sapiens, UniProt P32519 1-619)
# How it was run: as §1
# EHF = molecular target: T4, EHF (Homo sapiens, UniProt Q9NZC4 1-300)
# T4 sequence: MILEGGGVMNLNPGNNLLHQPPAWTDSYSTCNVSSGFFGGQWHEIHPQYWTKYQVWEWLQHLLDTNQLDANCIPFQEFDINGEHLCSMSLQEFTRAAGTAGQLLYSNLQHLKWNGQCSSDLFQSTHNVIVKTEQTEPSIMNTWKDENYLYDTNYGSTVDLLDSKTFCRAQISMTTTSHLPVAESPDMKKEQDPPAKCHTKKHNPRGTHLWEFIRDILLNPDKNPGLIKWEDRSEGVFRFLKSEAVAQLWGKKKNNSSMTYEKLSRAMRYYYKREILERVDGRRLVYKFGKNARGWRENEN
# How it was run: as §1
# SPIB = SPIB (Homo sapiens, UniProt Q01892 1-262)
# How it was run: as §1
# FEV = molecular target: T5, FEV (Homo sapiens, UniProt Q99581 1-238)
# T5 sequence: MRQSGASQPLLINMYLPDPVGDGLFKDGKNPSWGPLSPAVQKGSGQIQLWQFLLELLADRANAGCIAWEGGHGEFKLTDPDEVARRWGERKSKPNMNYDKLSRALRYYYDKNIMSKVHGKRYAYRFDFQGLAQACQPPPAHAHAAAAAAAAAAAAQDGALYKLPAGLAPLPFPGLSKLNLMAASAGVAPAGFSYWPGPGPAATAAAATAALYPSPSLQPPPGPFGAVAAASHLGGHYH
# How it was run: as §1
# ETV5 = ETV5 (Homo sapiens, UniProt P41161 1-510)
# How it was run: as §1
# ELF4 = ELF4 (Homo sapiens, UniProt Q99607 1-663)
# How it was run: as §1
# ELK4 = molecular target: T6, ELK4 (Homo sapiens, UniProt P28324-2 1-405)
# T6 sequence: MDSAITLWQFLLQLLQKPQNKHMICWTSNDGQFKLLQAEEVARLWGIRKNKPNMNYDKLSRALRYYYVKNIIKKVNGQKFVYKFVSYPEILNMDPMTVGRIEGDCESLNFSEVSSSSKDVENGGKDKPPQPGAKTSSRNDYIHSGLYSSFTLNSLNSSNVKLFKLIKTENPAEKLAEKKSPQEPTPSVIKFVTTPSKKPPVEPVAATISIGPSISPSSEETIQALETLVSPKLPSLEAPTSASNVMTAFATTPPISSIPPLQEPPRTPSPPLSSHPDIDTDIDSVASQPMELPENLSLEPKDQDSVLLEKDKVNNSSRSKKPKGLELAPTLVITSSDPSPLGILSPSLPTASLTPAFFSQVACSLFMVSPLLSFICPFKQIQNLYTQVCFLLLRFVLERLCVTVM
# How it was run: as §1
# Sequence of ETV5 (P41161 whole entry): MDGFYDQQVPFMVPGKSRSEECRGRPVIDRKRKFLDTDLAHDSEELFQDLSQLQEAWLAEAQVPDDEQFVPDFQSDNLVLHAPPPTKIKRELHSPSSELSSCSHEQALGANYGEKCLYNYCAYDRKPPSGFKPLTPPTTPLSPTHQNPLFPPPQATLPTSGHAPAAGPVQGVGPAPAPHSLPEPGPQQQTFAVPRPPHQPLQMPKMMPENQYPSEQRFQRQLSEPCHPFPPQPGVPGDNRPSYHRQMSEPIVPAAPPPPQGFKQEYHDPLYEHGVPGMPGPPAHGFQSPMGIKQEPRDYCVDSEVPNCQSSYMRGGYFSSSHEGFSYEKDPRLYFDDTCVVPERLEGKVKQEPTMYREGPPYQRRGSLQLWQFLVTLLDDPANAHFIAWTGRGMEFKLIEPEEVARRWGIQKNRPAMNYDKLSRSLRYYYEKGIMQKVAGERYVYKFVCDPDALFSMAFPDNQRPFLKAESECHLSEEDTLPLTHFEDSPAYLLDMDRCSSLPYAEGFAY
# Sequence of ELF4 (Q99607 whole entry): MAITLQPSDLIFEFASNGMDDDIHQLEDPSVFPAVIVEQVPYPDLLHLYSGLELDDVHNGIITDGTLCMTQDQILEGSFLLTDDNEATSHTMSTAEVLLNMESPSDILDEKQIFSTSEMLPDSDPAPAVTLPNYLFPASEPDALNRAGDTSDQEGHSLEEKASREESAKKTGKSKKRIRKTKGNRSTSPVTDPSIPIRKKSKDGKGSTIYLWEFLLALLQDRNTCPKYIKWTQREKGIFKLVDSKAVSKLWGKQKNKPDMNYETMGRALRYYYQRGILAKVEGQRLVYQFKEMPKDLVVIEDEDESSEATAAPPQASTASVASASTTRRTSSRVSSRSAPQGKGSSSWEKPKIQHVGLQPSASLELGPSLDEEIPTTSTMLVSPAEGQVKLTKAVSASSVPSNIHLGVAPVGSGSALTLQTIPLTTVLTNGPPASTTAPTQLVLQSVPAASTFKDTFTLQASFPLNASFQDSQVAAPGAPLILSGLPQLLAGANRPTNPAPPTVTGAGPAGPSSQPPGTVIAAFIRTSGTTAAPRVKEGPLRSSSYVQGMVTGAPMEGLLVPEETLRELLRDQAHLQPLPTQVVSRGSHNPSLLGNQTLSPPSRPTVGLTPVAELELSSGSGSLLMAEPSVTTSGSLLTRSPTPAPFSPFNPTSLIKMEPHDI
# Sequence of ELF1 (P32519 whole entry): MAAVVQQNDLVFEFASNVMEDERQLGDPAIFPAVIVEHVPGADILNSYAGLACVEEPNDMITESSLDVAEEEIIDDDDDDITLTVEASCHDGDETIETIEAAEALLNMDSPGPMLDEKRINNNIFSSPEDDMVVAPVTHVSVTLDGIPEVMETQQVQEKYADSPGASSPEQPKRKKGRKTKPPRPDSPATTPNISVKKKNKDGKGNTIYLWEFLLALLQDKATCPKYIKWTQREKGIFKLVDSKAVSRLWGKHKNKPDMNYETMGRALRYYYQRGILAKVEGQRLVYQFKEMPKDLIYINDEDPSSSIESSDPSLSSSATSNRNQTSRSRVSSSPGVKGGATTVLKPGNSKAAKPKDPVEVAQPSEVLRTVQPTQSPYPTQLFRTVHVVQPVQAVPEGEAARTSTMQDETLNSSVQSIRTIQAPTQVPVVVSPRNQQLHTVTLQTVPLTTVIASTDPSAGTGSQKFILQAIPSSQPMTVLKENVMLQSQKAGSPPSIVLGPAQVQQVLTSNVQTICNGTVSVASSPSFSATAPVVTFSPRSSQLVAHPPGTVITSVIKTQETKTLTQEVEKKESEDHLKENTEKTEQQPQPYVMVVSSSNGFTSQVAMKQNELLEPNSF
# Sequence of SPIB (Q01892 whole entry): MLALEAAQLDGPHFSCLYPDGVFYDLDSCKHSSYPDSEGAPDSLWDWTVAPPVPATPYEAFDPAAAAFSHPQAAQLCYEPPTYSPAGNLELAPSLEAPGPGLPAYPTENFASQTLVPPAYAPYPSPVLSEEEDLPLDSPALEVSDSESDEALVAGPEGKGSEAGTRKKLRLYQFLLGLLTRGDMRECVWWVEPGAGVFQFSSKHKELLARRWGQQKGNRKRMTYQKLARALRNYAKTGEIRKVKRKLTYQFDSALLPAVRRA
sequence,measurement,setting,value
CATGAC,binding signal,ELK1,"1.18 fold enrichment (6-mer frequency, TF over GST control)"
same,binding signal,GABPA,"1.34 fold enrichment (6-mer frequency, TF over GST control)"
same,binding signal,ERG,"1.14 fold enrichment (6-mer frequency, TF over GST control)"
same,binding signal,ELF1,"1.18 fold enrichment (6-mer frequency, TF over GST control)"
same,binding signal,EHF,"1.25 fold enrichment (6-mer frequency, TF over GST control)"
same,binding signal,SPIB,"1.16 fold enrichment (6-mer frequency, TF over GST control)"
same,binding signal,FEV,"1.17 fold enrichment (6-mer frequency, TF over GST control)"
same,binding signal,ETV5,"1.24 fold enrichment (6-mer frequency, TF over GST control)"
same,binding signal,ELF4,"1.28 fold enrichment (6-mer frequency, TF over GST control)"
same,binding signal,ELK4,"1.09 fold enrichment (6-mer frequency, TF over GST control)"
